# A structure can be active in one record and inactive in another. Active and inactive are the calls of the source. Entries that show only a call come without a potency. Calls follow the shape of the dose curve; as a rule, active = well fitted cell-killing curve with a large enough effect in the repeat runs; inconclusive = weak or mixed curves, or effect the other way; inactive = flat fitted curve, though single readings scatter.
# Test: qHTS assay to identify small molecule HDAC inhibitors - cell viability counter screen (AID 1259365); also: nearly all actives have a fitted effect of over 50% in size
# Details: HCT-116 viability, CellTiter-Glo ATP luminescence, 2 h; series mostly up to 92.4 µM
# Excerpt: U.S. Tox21 Program National Center for Advancing Translational Sciences [NCATS] NIH Chemical Genomics Center [NCGC] U.S. Environmental Protection Agency [EPA] National Institutes of Environmental Health Sciences [NIEHS] National Toxicology Program [NTP] U.S. Food and Drug Administration [FDA] Tox21 Assay Overview: Histone deacetylases (HDACs) are a group of epigenetic enzymes that regulate gene expression by histone deacetylation. HDACs are capable of introducing epigenetic modifications and such aberrations contribute to the onset and progression of several human diseases, thus making HDACs a popular therapeutic target. For identifying endogenous class I/II HDAC inhibitors a homogenous, luminogenic HDAC I/II cell based assay was used to measure the relative activity of class I and II HDACs from cells. Wild type HCT-116 cells were used to screen Tox21 compound libraries for identifying class I/II HDAC inhibitors.
# Tox21 Assay Protocol Summary: HCT-116 cells were dispensed at 1,500 per well in 5uL of culture medium into white solid bottom 1536-well plates (Greiner Bio-One, Monroe, NC) using a Multidrop Combi (Thermo Scientific, Waltham, MA) dispenser. The assay plates were incubated at 37 C and 5% CO2 for an overnight, and then 23nL of compounds dissolved in DMSO and positive control were transferred using a Pintool station (Wako, San Diego, CA). The assay plates were incubated at 37C and 5% CO2 for 2hr. After compound treatment, 4uL of CellTiter-Glo reagent (Promega Corporation, Madison, WI) was added to each well of the assay plates using Flying Reagent Dispenser (FRD, Aurora Discovery, San Diego, CA) and incubated the assay plates at room temperature for 30min. The luminescence signal was quantified using a ViewLux plate reader (Perkin Elmer, Shelton, CT).
# Potency is read from the fitted curve at half-maximal effect.
row,SMILES,Potency
1,C1=CC2C3C=CC(C3)C2C1 (stereo not given),inactive
2,Cc1c(C(=O)O)c(O)cc2c1C(=O)c1c(O)c([C@@H]3O[C@H](CO)[C@@H](O)[C@H](O)[C@H]3O)c(O)c(O)c1C2=O,27.3 µM (active) and inactive
3,CN1CCc2cccc3c2[C@H]1Cc1ccc(O)c(O)c1-3,inactive
4,NS(=O)(=O)O,inactive
5,Nc1ccc2c(c1)CN1C(=O)c3ccccc3C1=N2,11.6 µM (active)
6,CN(N=O)C(=O)N[C@@H]1[C@@H](O)[C@H](O)[C@@H](CO)O[C@@H]1O,inactive
7,O=C1c2c(O)cccc2Cc2cccc(O)c21,inactive
8,Nc1ccc(O)c([N+](=O)[O-])c1,inactive
9,NC(CO)(CO)CO,inactive
10,CC(C)c1c(C(=O)Nc2ccccc2)c(-c2ccccc2)c(-c2ccc(F)cc2)n1CC[C@@H](O)C[C@@H](O)CC(=O)O,inactive
11,Oc1ccccc1,inactive
12,C/C=C/C=C/C(=O)O,inactive
13,Cc1ccc(S(=O)(=O)O)cc1,inactive
14,CC12CCC(CC1)C(C)(C)O2,inactive
15,O=C(O)c1ccccc1,inactive
16,Cc1cc(C)nc(NS(=O)(=O)c2ccc(N)cc2)n1,inactive
17,C[C@](N)(Cc1ccc(O)c(O)c1)C(=O)O,inactive
18,CCOC(N)=O,inactive
19,CN1[C@@H]2CC(OC(=O)[C@H](CO)c3ccccc3)C[C@H]1[C@@H]1O[C@@H]12 (stereo not given in full),inactive
20,CS(=O)(=O)OCCCCOS(C)(=O)=O,inactive

row,SMILES,Potency
1,CCCCNC(=O)NS(=O)(=O)c1ccc(C)cc1,inactive
2,CCCCC1(COC(=O)CCC(=O)O)C(=O)N(c2ccccc2)N(c2ccccc2)C1=O,inactive
3,CCN(Cc1c(F)cccc1Cl)c1c([N+](=O)[O-])cc(C(F)(F)F)cc1[N+](=O)[O-],inactive
4,COc1ccc2c(c1)c(CC(=O)O)c(C)n2C(=O)c1ccc(Cl)cc1,inactive
5,NC(=O)n1c(O)c(C(=O)c2cccs2)c2cc(Cl)ccc21,inactive
6,Cc1ncc([N+](=O)[O-])n1C,inactive
7,O=C1NC(=O)C(c2ccccc2)(c2ccccc2)N1,inactive
8,CCN(CC)C(=O)c1cccc(C)c1,inactive
9,NS(=O)(=O)c1cc2c(cc1Cl)NCNS2(=O)=O,inactive
10,CC1(C)S[C@@H]2[C@H](NC(=O)[C@H](N)c3ccccc3)C(=O)N2[C@H]1C(=O)O,inactive
11,Cc1cc(=O)oc2cc(O)ccc12,inactive
12,CN1CCC[C@H]1c1cccnc1,inactive
13,Nc1c2c(nc3ccccc13)CCCC2,inactive
14,COc1ccc2cc(S(=O)(=O)N[C@H](CC(=O)N[C@H](Cc3ccc(CN4[C@H](C)CCC[C@@H]4C)cc3)C(=O)N(C)C(C)C)c3ccc4c(c3)OCO4)ccc2c1,inactive
15,CC(=O)CCC(=O)O,inactive
16,O=C1OC2(c3ccccc31)c1cc(Br)c(O)c(Br)c1Oc1c2cc(Br)c(O)c1Br,inactive
17,CC/C(=C(\c1ccccc1)c1ccc(OCCN(C)C)cc1)c1ccccc1,inactive
18,CCCCCCCCCCCCCCCC[N+](C)(C)Cc1ccccc1,inactive
19,O=C1O[C@H]([C@@H](O)CO)C(O)=C1O,inactive
20,COc1ccc(CN(CCN(C)C)c2ccccn2)cc1,inactive

# — PubChem BioAssay (Tox21)
